Source: PubChem BioAssay (National Center for Advancing Translational Sciences (NCATS))
TRPML1 inh: qHTS for Inhibitors of the Human Mucolipin Transient Receptor Potential 1 (TRPML1); TRPML1-inducible cells, Ca2+ dye fluorescence, FDSS; active compounds read low; inhibition of EC80 agonist-evoked calcium signal; activity change, negative = inhibition, % (no concentration beside the values); 390,000 tested, 0.02% active; AID 624415, 2012; in the data active = activity change below about -50%; inconclusive = between about -30% and that limit;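 also: stimulus is agonist 54-4 at its EC80 concentration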
Target sequence (Q9GZU1 whole entry, looked up): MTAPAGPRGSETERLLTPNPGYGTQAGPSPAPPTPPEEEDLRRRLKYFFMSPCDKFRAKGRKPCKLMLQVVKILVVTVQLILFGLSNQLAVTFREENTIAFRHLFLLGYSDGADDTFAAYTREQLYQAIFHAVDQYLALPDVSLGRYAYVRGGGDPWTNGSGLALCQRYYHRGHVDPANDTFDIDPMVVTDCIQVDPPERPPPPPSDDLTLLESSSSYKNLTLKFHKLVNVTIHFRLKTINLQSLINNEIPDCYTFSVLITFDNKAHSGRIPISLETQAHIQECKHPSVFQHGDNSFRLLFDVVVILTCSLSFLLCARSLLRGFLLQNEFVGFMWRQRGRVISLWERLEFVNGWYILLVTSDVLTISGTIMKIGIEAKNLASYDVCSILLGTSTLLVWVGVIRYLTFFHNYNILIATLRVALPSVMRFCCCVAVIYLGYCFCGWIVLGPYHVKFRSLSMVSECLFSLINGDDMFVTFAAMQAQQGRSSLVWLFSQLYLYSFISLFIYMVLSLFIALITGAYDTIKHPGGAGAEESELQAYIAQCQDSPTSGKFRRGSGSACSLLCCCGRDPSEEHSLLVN
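TRPML1-DL cells, Tet-induced overnight (~16 h, 37 °C) at 1,500 cells/well, were loaded with Ca8 no-wash dye plus quencher for 45-90 min at room temperature. Compounds were pinned during FDSS kinetic reading; agonist 54-4 at EC80 (4 uM final) then added.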
TRHR enhancer-1: qHTS for Small Molecule Agonists and Allosteric Enhancers of Human TRH Receptor: Primary Screen for Enhancers. 360,000 tested, 0.66% active. enhancement, % at 2 µM. Thyrotropin-releasing hormone receptor (Homo sapiens), P34981. TRHR cells, fluo-8 calcium fluorescence, EC20 TRH enhancement; in the data active = enhancement above about 30%
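Enhancer read-out: after compound pinning and an initial kinetic agonist-mode read, an EC20 of TRH (10 nM final) was injected and fluo-8 calcium signal (Ex 480/Em 530) followed at 1 s/cycle for 100 cycles in TRHR-expressing cells.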
TRHR agonist-1: qHTS for Small Molecule Agonists and Allosteric Enhancers of Human TRH Receptor: Primary Screen for Agonists; AID 493084, 2011; activation, % at 2 µM; TRHR cells, calcium flux fluo-8, FDSS agonist mode; 360,000 tested, 0.18% active; in the data active = activation above about 30%
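Read-out: compound-evoked intracellular calcium rise in TRHR cells, fluo-8 dye, kinetic FDSS fluorescence at 1 s/cycle following a 10-cycle baseline. Cells cultured overnight before dye loading (30 min–1.5 h, RT).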
PTAP TSG101 blk: qHTS Assay for Iinhibitors of HIV-1 Budding by Blocking the Interaction of PTAP/TSG101 | 340,000 tested, under 10 active | Potency, µM (titrated, usually from 115 µM), hits mostly inhibitors | Tumor susceptibility gene 101 protein (Homo sapiens), Q99816 | Fluorescence polarization, FITC-PTAP peptide / Tsg101 binding; active = well fitted inhibition curve with a large enough effect in the main read-out, with a control signal flat, not every such curve was filed as active; inconclusive = small, poorly fitted or top-dose-only effect, or effect the other way, or a change in a side signal; inactive = no such curve, though single readings can be large or run the other way
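Fluorescence anisotropy tracks displacement of a FITC-tagged PTAP peptide (50 nM) from the Tsg101 binding domain (10 uM), following a 20 min room-temperature incubation at pH 7.5.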
TRPML1 agonist: qHTS for Agonists of the Human Mucolipin Transient Receptor Potential 1 (TRPML1); activation, % (concentration not given with the values); TRPML1-expressing cells, Ca2+ dye fluorescence, FDSS; Mucolipin-1 (Homo sapiens), Q9GZU1; AID 624414, 2012; 410,000 tested, 0.12% active; in the data active = activation above about 50%; inconclusive = mostly about 30% to 49%
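Tet-induced TRPML1-DL cells, 1,500 per well, cultured overnight, were loaded with a no-wash Ca2+ dye for 45–90 min. Calcium fluorescence was recorded on the FDSS for 110 s after compound addition, before the EC80 agonist (4 uM 54-4) was added.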
TRHR enhancer-2: qHTS for Small Molecule Agonists and Allosteric Enhancers of Human TRH Receptor: Confirmation Screen for Enhancers | AID 493076, 2011 | TRH receptor cell assay, enhancer confirmation qHTS | shares compounds with TRHR enhancer-1 | 970 tested, under 10 active | activity change, negative = inhibition, % at 46.1 µM;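 also: compound effect scored on response to added TRH at EC20 of 10 nM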
TRHR agonist-2: qHTS for Small Molecule Agonists and Allosteric Enhancers of Human TRH Receptor: Confirmation Screen for Agonists | 970 tested, 8% active | TRHR-expressing cells, agonist activation read-out | shares compounds with TRHR enhancer-1 | Potency, µM (top dose mostly 46.1 µM), most hits filed as activators; also: nearly all actives have a fitted effect of over 75% in size
Hits are given with their value. This is a sample that favours compounds with a hit; in the whole collection about 0.81% have one here. Unless noted, calls follow the shape of the dose curve; as a rule, active = well fitted curve in the direction sought with a large enough effect; inconclusive = small, poorly fitted or top-dose-only effect, or another doubt; inactive = no such curve, though single readings can be large; an effect the other way counts as inactive or inconclusive.

How did OC(Cc1ccc2ccccc2n1)c1c(Cl)cccc1Cl (configuration not stated) do in these assays?
TRPML1 agonist: inactive

How did O=C(Nc1cc(Cl)cc(Cl)c1)c1cnn2c1NC(=C1CC1)C=C2C(F)F do in these assays?
TRPML1 agonist: inactive

What do the screens show for `Cc1ccccc1Nc1nc(N)nc(COC(=O)CCS(=O)(=O)c2ccccc2)n1`?
TRPML1 inh: inactive; TRHR enhancer-1: inactive; TRHR agonist-1: inactive; PTAP TSG101 blk: inactive; TRPML1 agonist: inactive

How did O=C(NCc1cn(-c2ccccc2)nc1-c1ccccc1)c1ccc([N+](=O)[O-])cc1 do in these assays?
TRPML1 inh: inactive; TRHR enhancer-1: 44; TRHR agonist-1: inactive; PTAP TSG101 blk: inactive; TRPML1 agonist: inactive; TRHR enhancer-2: inactive; TRHR agonist-2: inactive

What do the screens show for `NC(=O)COC(=O)c1ccccc1OCC(=O)Nc1ccc(Br)cc1`?
TRPML1 agonist: inactive

How did CCOC(=O)c1c(C)n(-c2ccccc2)c2ccc(O)cc12 do in these assays?
TRPML1 inh: inactive; TRHR enhancer-1: 46; TRHR agonist-1: inactive; PTAP TSG101 blk: inactive; TRPML1 agonist: inactive; TRHR enhancer-2: inactive; TRHR agonist-2: inactive

Results for CC(C)Cc1ccc(S(=O)(=O)Nc2cccnc2)cc1 ?
TRPML1 inh: inactive; TRHR enhancer-1: 58; TRHR agonist-1: inactive; PTAP TSG101 blk: inactive; TRPML1 agonist: inactive; TRHR enhancer-2: inactive; TRHR agonist-2: inactive

What do the screens show for `CC(CCC(C)[n+]1cccc(Br)c1)[n+]1cccc(Br)c1` (configuration not stated)?
TRPML1 agonist: inactive

What do the screens show for `C/C(=N\NC(=O)CSc1nnc(C)s1)c1ccc(Cl)cc1`?
TRPML1 inh: inactive; TRHR enhancer-1: 43; TRHR agonist-1: inactive; PTAP TSG101 blk: inactive; TRPML1 agonist: inactive; TRHR enhancer-2: inactive; TRHR agonist-2: inactive

What do the screens show for `O=[N+]([O-])c1ccccc1S(=O)(=O)Nc1cccc(-c2ccc3nncn3n2)c1`?
TRPML1 inh: inactive; TRHR enhancer-1: 46; TRHR agonist-1: inactive; PTAP TSG101 blk: inactive; TRPML1 agonist: inactive; TRHR enhancer-2: inactive; TRHR agonist-2: inactive

Results for CCn1c(SCC(=O)Nc2cccc(C(C)=O)c2)nnc1C(C)C ?
TRPML1 inh: inactive; TRHR enhancer-1: inactive; TRHR agonist-1: 39; PTAP TSG101 blk: inactive; TRPML1 agonist: inactive; TRHR enhancer-2: inactive; TRHR agonist-2: inactive

How did CCOC(=O)c1[nH]cnc1C(=O)Nc1ccc(C)cc1 do in these assays?
TRPML1 inh: inactive; TRHR enhancer-1: 51; TRHR agonist-1: inactive; PTAP TSG101 blk: inactive; TRPML1 agonist: inactive; TRHR enhancer-2: inactive; TRHR agonist-2: inactive

How did CN1C(=O)c2cccc3c(S(=O)(=O)Nc4ccccn4)ccc1c23 do in these assays?
TRPML1 inh: inactive; TRHR enhancer-1: inactive; TRHR agonist-1: inactive; PTAP TSG101 blk: inactive; TRPML1 agonist: inactive

Results for O=C(CCc1nc2ccccc2c(=O)[nH]1)Nc1ccc(N2CCCCC2)cc1 ?
TRPML1 inh: inactive; TRHR enhancer-1: inactive; TRHR agonist-1: inactive; PTAP TSG101 blk: inactive; TRPML1 agonist: inactive

Results for CCCCN(CCCC)c1ccc(/C=C2\C=Cc3ccccc32)cc1 ?
TRPML1 agonist: inactive

What do the screens show for `O=[N+]([O-])c1ccc2nc(CO)[nH]c2c1`?
TRPML1 agonist: inactive

What do the screens show for `CC1CCC2C(=O)N(c3cccc(C(=O)Nc4ccc(F)cc4)c3)C(=O)C2C1` (configuration not stated)?
TRPML1 inh: inactive; TRHR enhancer-1: 57; TRHR agonist-1: inactive; PTAP TSG101 blk: inactive; TRPML1 agonist: inactive; TRHR enhancer-2: inactive; TRHR agonist-2: inactive

Results for CN(C)c1nc(N(C)C)nc(N(C)C)n1 ?
TRPML1 inh: inactive; TRHR enhancer-1: inactive; TRHR agonist-1: inactive; PTAP TSG101 blk: inactive; TRPML1 agonist: inactive

What do the screens show for `COc1cc(/C=C2\SC(=S)N(C(Cc3ccccc3)C(=O)O)C2=O)ccc1O` (configuration not stated)?
TRPML1 inh: inactive; TRHR enhancer-1: inactive; TRHR agonist-1: 34; PTAP TSG101 blk: inactive; TRPML1 agonist: inactive; TRHR enhancer-2: inactive; TRHR agonist-2: inconclusive

How did CCN(CC)S(=O)(=O)c1cccc(C(=O)N/N=C(\C)c2ccc(O)cc2O)c1 do in these assays?
TRPML1 inh: inactive; TRHR enhancer-1: inactive; TRHR agonist-1: inactive; PTAP TSG101 blk: inactive; TRPML1 agonist: inactive; TRHR enhancer-2: inactive; TRHR agonist-2: inconclusive

Results for Cc1ccc(NC(=O)c2cnn3c2NC(=C2CC2)C=C3C(F)F)cc1 ?
TRPML1 agonist: inactive

What do the screens show for `COc1ccccc1N1CCN(C(=O)CSc2nc3ccccc3nc2N2CCC(C)CC2)CC1`?
TRPML1 inh: inactive; TRHR enhancer-1: 54; TRHR agonist-1: inactive; PTAP TSG101 blk: inactive; TRPML1 agonist: inactive; TRHR enhancer-2: inactive; TRHR agonist-2: inactive

What do the screens show for `Cc1ccc2c(/C=C/c3ccc(N(C)C)cc3)c(C)cnc2c1`?
TRPML1 agonist: inactive

What do the screens show for `CCc1ccc(NC(=S)N2CCCC2)cc1`?
TRPML1 inh: inactive; TRHR enhancer-1: inactive; TRHR agonist-1: inactive; PTAP TSG101 blk: inactive; TRPML1 agonist: inactive

How did CS(=O)(=O)c1ccc(Cl)c(NC(=O)COC(=O)c2c(Cl)cccc2Cl)c1 do in these assays?
TRPML1 inh: inactive; TRHR enhancer-1: 41; TRHR agonist-1: inactive; PTAP TSG101 blk: inactive; TRPML1 agonist: inactive; TRHR enhancer-2: inactive; TRHR agonist-2: inactive

What do the screens show for `Brc1ccccc1/C=N/Nc1ccc2ccccc2n1`?
TRPML1 inh: inactive; TRHR enhancer-1: inactive; TRHR agonist-1: inactive; PTAP TSG101 blk: inactive; TRPML1 agonist: inactive
